Our source for the growth values is PubChem BioAssay (NCI).

Compounds without any hit were thinned out: in the full panel of roughly 83,000, 20% have a hit.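 48-hour exposure, single concentration, 96-well plates; percent growth endpoint where 0 means no net growth. Active: below 10.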 A number with no mark means an inactive call. Activity calls are given as the source filed them.

This test deals with NCI-H460 lung. Nature of the test: NCI-60 one-dose screen, 48 h (100 = growth as untreated, 0 = no growth, -100 = all killed). The settings on record: 10 µM unless noted.
Turning to `O=C(Nc1ccc(-n2ccc3c(NC(=O)c4ccccc4)nccc32)cc1)c1ccc(N2CCOCC2)c(C(F)(F)F)c1`, the growth is 3.48% (active).
For `COc1cc(/C=C/c2cc(/C=C/c3ccc(O)c(OC)c3)n(C(=O)Nc3ccc(F)c(Cl)c3)n2)ccc1O` the value was 4.43% (active).
The same measure for `COc1cc(OC)c2sc(-c3ccc(-n4cncc4-c4ccc(OC)c(N)c4)cc3)nc2c1`: 78%.
The same measure for `COc1ccc(C2=NNC(c3ccc(Oc4nc5c(c(=O)n(C)c(=O)n5C)n4C)c(OC)c3)C2)cc1` (stereo not given): 95%; for `NS(=O)(=O)c1ccc(CCn2c(SCC(=O)N/N=C/c3cccnc3)nc3ccccc3c2=O)cc1`: 90.5%; for `O=C(NNC(=O)c1cccc(Cl)c1)c1ccccc1`: 106%.
Turning to `N=c1nc(N2CCCCC2)cc(N)n1O`, the growth is 113%.
For `Cc1ccc(C)c(NC(=O)c2sc3c(=O)[nH]cnc3c2C)c1` the value was 81.9%; for `C=CCOC(=O)C1=C(C)NC2=C(C(=O)CCC2)C1c1ccc(F)cc1` (stereo not given), 106%; for `COc1ccc(-c2cnc(-c3ccncc3-c3cccc(OC)c3)o2)cc1`, 7.36% (active).
For `O=C(Nc1ccncc1)C(=O)c1cn(S(=O)(=O)c2cccc(Cl)c2F)c2ccccc12` the value was 90%; for `Cc1ccccc1Nc1n[nH]c(Cc2ccccc2)n1`, 108%; for `Oc1ccccc1-c1nnc(COc2ccc(Cl)cc2Cl)o1`, 28.3%.
The same measure for `CS(=O)(=O)c1ccc(C(=O)N/N=C/c2ccccc2O)cc1`: 14.1%; for `CCCCCCCCCCCCCCCCCC(=O)OCCCCCCCCCCCCC`: 117%.
